Among the data in PubChem BioAssay (EPA / NIEHS) are outcome and AC50 values, retold here.

Activity calls are given as the source filed them. The calls were made as follows: active = hit-call score of the fitted dose curve at least 0.9, where 1 is the maximum; inactive = score below 0.9.

Assay [1] in a line: ATG_CRE_CIS: Attagene CIS-FACTORIAL HepG2 Assay for human cAMP Responsive Element (CRE) binding protein 3 (AID 2282926). Conditions: HepG2 CRE cis-reporter, Attagene multiplexed mRNA; actives raise or lower the signal. The procedure, abridged: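 Endogenous transcription factor activity read via CRE-regulated reporter transcripts in transfected HepG2 cells. After 24 h exposure, RNA was reverse-transcribed, amplified, fluorescently labelled and sized by capillary electrophoresis; gain or loss fitted against DMSO.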

In assay [2] the target is CCAAT/enhancer-binding protein beta (Homo sapiens) (UniProt P17676). Briefly: ATG_C_EBP_CIS: Attagene CIS-FACTORIAL HepG2 Assay for human CCAAT/Enhancer Binding Protein (C/EBP) beta (AID 2282927). As to conditions: HepG2 Attagene cis-factorial transcription factor reporter; actives raise or lower the signal. The method, boiled down:
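Transiently transfected HepG2 (MRTU library, endogenous TF-driven promoters); 24 h dosing; total RNA → oligo(dT) RT → PCR → 6-FAM primer extension → HpaI digest → CE; fit bidirectionally vs DMSO.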

The nature of assay [3]: ATG_CMV_CIS: Attagene CIS-FACTORIAL HepG2 Assay for human CMV (Internal Marker) (AID 2282928).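 Also: endpoint acts as a background internal control marker rather than a target.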 As to conditions: HepG2 CMV promoter reporter, transcription factor profiling; actives raise or lower the signal. The procedure, abridged: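 Bidirectional fits against DMSO are applied to reporter mRNA, read by RT-PCR with capillary electrophoresis, from HepG2 cells exposed 24 h. The endpoint serves as an internal CMV background marker within the cis-factorial reporter panel.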

Assay [4] is described as follows: ATG_DR4_LXR_CIS: Attagene CIS-FACTORIAL HepG2 Assay for human Liver X Receptor (LXR), DR4 submotif (AID 2282929). As to conditions: HepG2 Attagene DR4 cis-reporter, mRNA transcription; AC50: actives raise or lower the signal unless noted; outcome: actives raise or lower the signal unless noted. The method, boiled down:
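Measures endogenous transcription factor activity via a DR4-driven reporter transcript in human HepG2 cells. Compounds incubated 24 h; mRNA quantified by RT-PCR and capillary electrophoresis, analysed as gain or loss of signal versus DMSO.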

The target of assay [5] is Aryl hydrocarbon receptor (Homo sapiens) (UniProt P35869). In words: ATG_Ahr_CIS: Attagene CIS-FACTORIAL HepG2 Assay for human Aryl Hydrocarbon Receptor (Ahr) (AID 2282930). Conditions: HepG2 AhR cis-factorial reporter transcription; actives raise or lower the signal. The method, boiled down:
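Read-out: reporter mRNA quantified by RT-PCR with fluorescent primer extension and capillary electrophoresis. Human HepG2 liver cells carried transfected cis-promoter reporter units and were exposed to chemical for 24 h; gain or loss fitted relative to DMSO.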

A short description of assay [6]: ATG_AP_1_CIS: Attagene CIS-FACTORIAL HepG2 Assay for human Activator Protein 1 (AP-1) (AID 2282931). Conditions: HepG2 Attagene cis-factorial AP-1 reporter mRNA; actives raise or lower the signal. The procedure, abridged: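 Bidirectional concentration-response fitting against DMSO controls. Underlying signal: reporter mRNA from cis-promoter constructs in transiently transfected HepG2, measured after 24 h by RT-PCR and capillary electrophoresis.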

Assay [7] is described as follows: ATG_AP_2_CIS: Attagene CIS-FACTORIAL HepG2 Assay for human Activator Protein 2 (AP-2) (AID 2282932). As to conditions: HepG2 AP-2 cis-reporter, Attagene transcription factor profiling; AC50: actives raise or lower the signal unless noted; outcome: actives raise or lower the signal unless noted. The procedure, abridged:
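Liver-derived HepG2 line, cis-reporter system measuring endogenous factors; 24 h dosing; reporter mRNA detected by fluorescent RT-PCR and capillary electrophoresis.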

Assay [8] is described as follows: ATG_BRE_CIS: Attagene CIS-FACTORIAL HepG2 Assay for human Bone Morphogenetic Protein (BMP) Response Element (BRE) (AID 2282933). As to conditions: HepG2 BMP response element reporter, Attagene transcription factor profiling; actives raise or lower the signal. The method, boiled down: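 HepG2 cells transiently transfected with CIS reporter units (endogenous TF activity, BMP response element), dosed 24 h. Reporter mRNA quantified by RT-PCR, fluorescent labelling and capillary electrophoresis; bidirectional fit vs DMSO baseline.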

Assay [9] has as its target Retinoic acid receptor alpha (Homo sapiens) (UniProt P10276). Briefly: ATG_DR5_RAR_CIS: Attagene CIS-FACTORIAL HepG2 Assay for human Retinoic Acid Receptor Alpha (RARE), DR5 submotif (AID 2282934).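 As to AC50: reporter responds to endogenous RAR alpha beta and gamma in HepG2 not RARA alone.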 As to conditions: HepG2 Attagene cis-factorial RARE DR5 reporter, mRNA; actives raise or lower the signal. The procedure, abridged:
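Read-out: DR5-driven reporter transcript measured by RT-PCR, 6-FAM primer extension, HpaI digest and capillary electrophoresis. Human HepG2 liver cells carry transiently transfected cis-element reporter constructs; dosing lasts 24 h. Gain or loss of signal fitted against DMSO baseline.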

The target in assay [10] is Transcription factor E2F1 (Homo sapiens) (UniProt Q01094). Briefly: ATG_E2F_CIS: Attagene CIS-FACTORIAL HepG2 Assay for human E2F Transcription Factor 1 (AID 2282935). Conditions: HepG2 Attagene cis-reporter, E2F reporter RNA transcripts; actives raise or lower the signal. The procedure, abridged: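 Liver-derived HepG2 cells expressing transfected promoter-driven reporter units received test chemical for 24 hours. Signal gains or losses were fitted bidirectionally against DMSO.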
Sequence of Transcription factor E2F1 (Homo sapiens) (Q01094 whole entry, looked up): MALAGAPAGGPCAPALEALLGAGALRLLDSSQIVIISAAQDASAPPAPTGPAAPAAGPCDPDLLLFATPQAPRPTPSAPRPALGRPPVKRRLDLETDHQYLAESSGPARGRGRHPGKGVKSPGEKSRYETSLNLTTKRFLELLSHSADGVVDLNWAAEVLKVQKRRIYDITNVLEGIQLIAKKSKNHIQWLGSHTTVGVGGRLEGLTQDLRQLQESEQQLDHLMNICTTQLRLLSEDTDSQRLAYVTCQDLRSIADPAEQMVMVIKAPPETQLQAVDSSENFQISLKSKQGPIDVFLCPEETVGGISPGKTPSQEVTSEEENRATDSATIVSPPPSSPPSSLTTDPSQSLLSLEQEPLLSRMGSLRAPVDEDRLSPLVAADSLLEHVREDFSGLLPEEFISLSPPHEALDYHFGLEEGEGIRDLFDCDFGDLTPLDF

Sequence of CCAAT/enhancer-binding protein beta (Homo sapiens) (P17676 whole entry, looked up): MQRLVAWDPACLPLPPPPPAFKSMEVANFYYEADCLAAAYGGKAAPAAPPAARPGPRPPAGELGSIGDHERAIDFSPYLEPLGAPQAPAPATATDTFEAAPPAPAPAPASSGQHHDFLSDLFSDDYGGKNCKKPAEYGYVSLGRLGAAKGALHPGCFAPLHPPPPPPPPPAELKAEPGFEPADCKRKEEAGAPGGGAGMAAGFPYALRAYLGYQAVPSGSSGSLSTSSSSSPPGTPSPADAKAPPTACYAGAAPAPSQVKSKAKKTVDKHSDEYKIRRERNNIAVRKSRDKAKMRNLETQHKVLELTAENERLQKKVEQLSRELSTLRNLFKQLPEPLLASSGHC
Sequence of Aryl hydrocarbon receptor (Homo sapiens) (P35869 whole entry, looked up): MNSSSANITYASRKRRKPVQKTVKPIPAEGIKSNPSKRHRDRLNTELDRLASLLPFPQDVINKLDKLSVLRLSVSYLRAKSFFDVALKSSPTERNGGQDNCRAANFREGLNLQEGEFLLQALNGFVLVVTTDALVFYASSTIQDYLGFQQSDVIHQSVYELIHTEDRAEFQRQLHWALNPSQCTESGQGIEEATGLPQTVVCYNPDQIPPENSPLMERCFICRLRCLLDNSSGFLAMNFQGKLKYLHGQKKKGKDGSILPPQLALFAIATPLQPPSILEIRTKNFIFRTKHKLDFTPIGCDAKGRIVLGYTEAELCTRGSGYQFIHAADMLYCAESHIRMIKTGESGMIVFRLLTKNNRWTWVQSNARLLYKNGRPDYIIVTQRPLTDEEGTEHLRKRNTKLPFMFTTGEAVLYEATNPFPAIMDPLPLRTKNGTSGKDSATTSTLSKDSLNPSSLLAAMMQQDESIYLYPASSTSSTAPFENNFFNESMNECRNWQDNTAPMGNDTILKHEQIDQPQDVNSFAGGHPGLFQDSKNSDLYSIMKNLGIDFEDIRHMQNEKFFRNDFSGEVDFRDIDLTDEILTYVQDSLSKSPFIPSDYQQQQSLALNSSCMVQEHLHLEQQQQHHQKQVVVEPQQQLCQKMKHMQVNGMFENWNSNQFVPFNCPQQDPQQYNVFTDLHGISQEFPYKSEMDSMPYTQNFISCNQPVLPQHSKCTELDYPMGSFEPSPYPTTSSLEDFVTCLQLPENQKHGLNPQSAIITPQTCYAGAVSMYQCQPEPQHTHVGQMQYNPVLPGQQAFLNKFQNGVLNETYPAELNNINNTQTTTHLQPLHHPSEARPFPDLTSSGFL
Sequence of Retinoic acid receptor alpha (Homo sapiens) (P10276 whole entry, looked up): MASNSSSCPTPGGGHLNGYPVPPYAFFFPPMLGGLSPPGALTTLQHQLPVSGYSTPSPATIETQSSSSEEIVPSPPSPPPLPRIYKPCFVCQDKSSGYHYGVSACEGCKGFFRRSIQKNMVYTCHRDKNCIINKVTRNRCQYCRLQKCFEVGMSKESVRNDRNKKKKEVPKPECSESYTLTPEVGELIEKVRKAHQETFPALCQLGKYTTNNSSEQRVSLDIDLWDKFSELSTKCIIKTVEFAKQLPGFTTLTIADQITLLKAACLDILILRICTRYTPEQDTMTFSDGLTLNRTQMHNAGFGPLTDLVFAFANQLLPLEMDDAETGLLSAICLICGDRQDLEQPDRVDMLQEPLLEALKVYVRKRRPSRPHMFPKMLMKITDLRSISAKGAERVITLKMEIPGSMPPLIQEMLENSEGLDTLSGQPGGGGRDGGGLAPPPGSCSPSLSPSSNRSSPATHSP

Regarding `CN(CCO)S(=O)(=O)C(F)(F)C(F)(F)C(F)(F)C(F)(F)C(F)(F)C(F)(F)C(F)(F)C(F)(F)F`, the molecule was called inactive in assay [1], in assay [2], in [3], in assay [4], in assay [5] and in assay [6]. Further, the outcome in assay [7], in [8], in [9] and in assay [10] was inactive.
For the molecule `C[N+](C)(CCCNS(=O)(=O)CCC(F)(F)C(F)(F)C(F)(F)C(F)(F)C(F)(F)C(F)(F)F)CC(=O)[O-]`, the outcome in assay [1], in assay [2], in assay [3], in assay [4], in assay [7] and in assay [8] was inactive. For the same molecule, the call in assay [9] and in assay [10] was inactive. The concentration at half-maximal activity (AC50) in [5] is 0.0224 µM (active); in assay [6], 0.00657 µM (active).
Consider `c1cc2cccc3c4cccc5cccc(c(c1)c23)c54`, for which the molecule was classed as inactive in [1], in assay [2], in assay [3], in assay [4], in assay [6] and in assay [7]. Also, the result in assay [8], in [9] and in assay [10] was inactive. Moreover, in [5], the half-maximal activity concentration (AC50) was 17.6 µM (active).
For `Nc1cc(Cl)c(-c2cc(Cl)c(N)cc2Cl)cc1Cl`, the molecule was called inactive in assay [1], in assay [2], in [5], in assay [7], in assay [9] and in assay [10]. Besides, the AC50 in assay [3] was 2.08 µM (active); in assay [4], 2.65 µM (active); in assay [6], 3.81 µM (active); in [8], 21 µM (active).
As to `c1cc[nH]c1`, the molecule was classed as inactive in [1], in assay [2], in assay [3], in [4], in [5] and in assay [6]. Further, the molecule was called inactive in assay [7], in assay [8], in assay [9] and in assay [10].
For `COCC1CCC(CO)CC1` (stereo not given), the molecule was classed as inactive in assay [1], in assay [2], in assay [3], in [4], in [5] and in [6]. Further, the result in assay [7], in [8], in [9] and in [10] was inactive.
For `Brc1cc(Br)c(Oc2c(Br)cc(Br)c(Br)c2Br)cc1Br`, the molecule was classed as inactive in [1], in assay [2], in [3], in [4], in assay [5] and in assay [6]. Further, the call in [7], in [8], in assay [9] and in [10] was inactive.
In the case of `CCCCCCCCCCCCCCCC(=O)OC`, the molecule was classed as inactive in [1], in assay [2], in assay [3], in assay [4], in assay [5] and in assay [6]. Besides, the molecule was classed as inactive in assay [7], in assay [8], in assay [9] and in [10].
On to `CC(C)(C)C1CCCCC1O` (stereo not given), for which the result in assay [1], in [2], in assay [3], in [4], in assay [5] and in assay [6] was inactive. Moreover, the molecule was classed as inactive in assay [7], in assay [8], in assay [9] and in [10].
For the molecule `FC(F)=C(F)C(F)(F)C(F)(F)C(F)(F)C(F)F`, the molecule was classed as inactive in assay [1], in [2], in assay [3], in [4], in [5] and in assay [6]. For the same molecule, the result in [7], in assay [8], in assay [9] and in assay [10] was inactive.
In the case of `FCOC(C(F)(F)F)C(F)(F)F`, the outcome in [1], in assay [2], in assay [3], in assay [4], in [5] and in assay [6] was inactive. In addition, the molecule was classed as inactive in assay [7], in assay [8], in assay [9] and in [10].
`O=C(C=C(O)C(F)(F)F)C(F)(F)F`: the call in assay [1], in assay [2], in assay [3], in assay [4], in assay [5] and in assay [6] was inactive. The molecule was classed as inactive in [7], in assay [8], in assay [9] and in [10].
In the case of `CC1COCc2cc3c(cc21)C(C)(C)C(C)C3(C)C` (stereo not given), the molecule was called inactive in [1], in [2], in assay [3] and in [8]. Moreover, the AC50 in assay [4] is 158 µM (active); in [5], 91.3 µM (active); in assay [6], 79.4 µM (active); in assay [7], 173 µM (active); in assay [9], 100 µM (active); in assay [10] it was 159 µM (active).
In the case of `CC(=O)Nc1ccc(S(N)(=O)=O)cc1`, the molecule was called inactive in [1], in assay [2], in assay [3], in assay [4], in assay [5] and in assay [6]. Besides, the molecule was called inactive in assay [7], in [8], in assay [9] and in assay [10].
Take `CCC1CO1` (stereo not given): the call in assay [1], in assay [2], in [3], in assay [4], in assay [5] and in assay [6] was inactive. Moreover, the outcome in assay [7], in assay [8], in [9] and in assay [10] was inactive.
In the case of `FC(OC(F)(F)C(F)(F)C(F)(F)F)C(F)(F)F` (stereo not given), the result in assay [1], in assay [2], in assay [3], in [4], in [5] and in assay [6] was inactive. Also, the result in assay [7], in assay [8], in assay [9] and in assay [10] was inactive.
For `O=C(NCc1ncc(C(F)(F)F)cc1Cl)c1c(Cl)cccc1Cl`, the molecule was classed as inactive in [1], in assay [2], in assay [3], in [5], in assay [6] and in assay [7]. Besides, the molecule was classed as inactive in [8] and in [9]. For the same molecule, the values for the AC50 in assay [4] and in assay [10] were 81.4 µM (active) and 43.1 µM (active), respectively.
As to `FC(F)(F)C(F)(F)C(F)(F)C(F)(F)I`, the result in [1], in assay [2], in [3], in assay [4], in assay [5] and in assay [6] was inactive. The outcome in assay [7], in assay [8], in [9] and in [10] was inactive.
For the molecule `Nc1ccn([C@@H]2O[C@H](CO)[C@@H](O)C2O)c(=O)n1` (stereo not given in full), the molecule was called inactive in assay [1], in assay [2], in assay [3], in assay [4], in assay [5] and in assay [6]. For the same molecule, the molecule was called inactive in assay [7], in assay [8], in assay [9] and in assay [10].
For the molecule `CC1CCC(CO)CC1` (stereo not given), the molecule was called inactive in assay [1], in [2], in [3], in assay [4], in assay [5] and in [6]. Moreover, the molecule was called inactive in assay [7], in assay [8], in [9] and in assay [10].
As for `Nc1ccc(O)c(C(=O)O)c1`, the molecule was classed as inactive in assay [1], in assay [2], in assay [3], in assay [4], in assay [5] and in assay [6]. Besides, the molecule was called inactive in [7], in assay [8], in [9] and in assay [10].
In the case of `CC1CCC(C(=O)O)CC1` (stereo not given), the outcome in assay [1], in assay [2], in assay [3], in assay [4], in [5] and in [6] was inactive. For the same molecule, the molecule was classed as inactive in [7], in assay [8], in [9] and in [10].
With `CCOC=O`, the call in [1], in [2], in assay [3], in assay [4], in [5] and in [6] was inactive. Besides, the molecule was called inactive in assay [7], in [8], in assay [9] and in assay [10].
Take `CC(C)(O)C(=O)c1ccccc1`: the molecule was classed as inactive in assay [1], in assay [2], in [3], in assay [4], in [5] and in assay [6]. For the same molecule, the molecule was classed as inactive in assay [7], in assay [8], in assay [9] and in assay [10].
